The panel holds about 83,000 compounds, 20% with a hit somewhere; the sample as a whole holds those more often.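 48-hour exposure, single concentration, 96-well plates; percent growth endpoint where 0 means no net growth. Active: below 10.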 Unmarked numbers belong to inactive results. Calls of active or inactive are those of the source.
Tested on: HCT-116 colon
Assay: NCI-60 one-dose screen, 48 h (100 = growth as untreated, 0 = no growth, -100 = all killed)
Conditions: 10 µM

Structure (SMILES)	growth
O=S(=O)(Nc1ncccn1)c1ccc(-n2c(-c3ccccc3)nc(-c3ccccc3)c2-c2ccccc2)cc1	86.4%
COc1ccc(-c2cc(-c3cc(C(=O)c4ccccc4)n4ccc(C)cc34)nc(N)c2C#N)cc1	58.1%
N#Cc1ccc(NC(=O)CSc2ccc(-c3ccc(Br)cc3)nn2)cc1	64%
CCCn1c(O)c(N=Nc2nc(-c3cc4ccccc4oc3=O)cs2)c2cc(Br)ccc21	101%
COc1cc2oc(-c3cccc(C(=O)Nc4ccc(Cl)cc4)c3)cc(=O)c2c(OCCNC(=O)CNC(=O)OC(C)(C)C)c1OC	41.6%
CCCCOc1ccc(Nc2nc3ccccc3nc2Nc2ccc(OCCCC)cc2)cc1	49%
COc1cc(NC(=O)CSc2nnc(-c3ccc4nc(-c5ccc(Cl)cc5)[nH]c4c3)o2)cc(OC)c1OC	37.1%
O=C(NO)c1ccc(CNC(=O)[C@H]2Cc3c([nH]c4ccccc34)[C@H](c3ccc(Cl)cc3)N2)cc1	1.03% (active)
N#Cc1c(NC(=O)c2ccc(C(F)(F)F)c(Cl)c2)sc2c1CCC(=O)C2	-44.9% (active)
O=C(Cc1ccc2c(c1)CN(C1CCC(=O)NC1=O)C2=O)NCc1cccc2ccccc12 (configuration not stated)	9.59% (active)
CCOC(=O)CNC(=O)CN(Cc1ccccc1)C(=O)[C@@]1(C)CCC[C@]2(C)[C@H]3C[C@H]4C(C(C)C)=C[C@]3(CC[C@H]21)[C@@H]1C(=O)OC(=O)[C@@H]14	37.4%
O=C(NCCCCCCCCCC[P+](c1ccccc1)(c1ccccc1)c1ccccc1)c1ccc(-n2nc(-c3ccccc3O)nc2-c2ccccc2O)cc1	-79.4% (active)
COc1ccc2[nH]c(=O)c(CSc3ccc(Nc4nccc(-c5ccc(Cl)cc5)n4)cc3)cc2c1	78.9%
CCOC(=O)C1=C(N)N(c2ccccc2)C2=C(C(=O)CC(C)(C)C2)C1c1ccccc1OC (configuration not stated)	101%
COc1cccc2nc(Nc3cccc(NC(=O)c4ccc(CN5CCCN(C)CC5)c(C(F)(F)F)c4)c3)ccc12	-64.7% (active)
COc1cc(C2CC(c3ccc(C)cc3)=Nc3c(N)nc(N)nc3N2)ccc1Oc1nc(Nc2ccc(F)cc2)nc(N(C)C)n1 (configuration not stated)	6.7% (active)
CC(=O)Nc1ccc(-c2cn(-c3cccc(C(=O)Nc4ccc(Cl)c(C(F)(F)F)c4)c3)nn2)cn1	-53.9% (active)
Cc1cc(C(F)(F)F)ccc1C(=O)Nc1sc2c(c1C#N)CCC(=O)C2	5.39% (active)
COc1ccc(OC)c(/C=N/NC(=O)c2ccc3nc(-c4ccc(Cl)cc4)[nH]c3c2)c1	56.9%

Structure (SMILES)	growth
CC1=N/C(=C\c2ccc(N(C)C)cc2)C(=O)N1CCc1ccc(S(N)(=O)=O)cc1	94.3%
Cc1ccc(-c2cc(C(=O)N=Nc3c(O)[nH]c4ccc(Br)cc34)c3ccccc3n2)cc1	27.4%
COc1ccccc1C(=O)NNC(=O)CSc1nc2c(c(=O)[nH]1)CCCC2	102%
C=C1CCC2C3(C)COC(c4cccc(F)c4)OC3CCC2(C)C1CC(O)C1=CCOC1=O (configuration not stated)	-7.46% (active)
C=C1CCC2C3(C)COC(c4c(F)cccc4F)OC3CCC2(C)C1C/C=C1/C(=O)OCC1O (configuration not stated)	-59.2% (active)
Nc1nnc(-c2c[nH]c3ccc(F)cc23)c(-c2c[nH]c3ncccc23)n1	25%
CC(=O)NS(=O)(=O)c1ccc(NC(=O)CSC2=NC(c3ccccc3)C(C(C)=O)=C(C)N2)cc1 (configuration not stated)	102%
COC1=C[C@@]23CCC(=O)N2CCc2cc4c(cc2[C@H]3[C@H]1OC(=O)C(C)(C)O)OCO4	101%
Nc1nc(-c2ccccc2)cs1	50.7%
COC(=O)c1c(C(=O)OC)c2n(c1C)[C@@H]([C@@H](C)[C@H]1CC[C@H]3[C@@H]4CCC5=CC(=O)CC[C@]5(C)[C@H]4CC[C@]13C)SC2	23.2%
C/C(=N\NC(N)=S)c1ccc(Nc2nc(SC(C)C)nc(-c3ccccc3)c2C#N)cc1	57.5%
COc1ccc(-c2cc(-c3cc(C(=O)c4ccc(Br)cc4)n4ccc(C)cc34)nc(N)c2C#N)cc1	73.8%
CC(=O)Nc1ccc(-n2cnc3cc(-c4ccc(NS(C)(=O)=O)cc4)ccc32)cc1	33.9%
O=c1cc(-c2ccccc2)oc2cc(OCCCCNCc3ccccc3)cc(O)c12	-73.7% (active)
C/C(=N\N=C\c1ccc(Cl)c([N+](=O)[O-])c1)c1ccc2c(c1)Nc1ccccc1S2	19.4%
N#Cc1c(-c2ccc(Cl)cc2)cc(-c2ccccc2)nc1OCc1ccccc1	53.7%
COc1cccc(/C=N/NC(=O)c2ccc3nc(-c4ccc(Cl)cc4)[nH]c3c2)c1O	-90.3% (active)
COc1ccc(/C(CSc2nnc(-c3c[nH]c4ccccc34)n2-c2ccccc2)=N/O)cc1	28.1%

From PubChem BioAssay (NCI)
